Our source for the log2 fold change values is the supplement of paper PMC10849652.

Of roughly 7,900 targets only a part is listed; those with a hit were picked by preference. About 0.6% of all pairs of compound and target were hits. Unmarked numbers belong to inactive results.

Common to all, as to experiment: log2 fold change, soluble protein after heating vs DMSO (PISA); higher = thermal stabilisation; K562 cells, 10 uM, 30 min; active = over 0.2 and 3.5 SD of the protein, either way, in both replicates (recomputed)
Compound in one assay: Cc1ccc(NC(=O)c2ccc(CN3CC[C@H](N(C)C)C3)c(C(F)(F)F)c2)cc1Nc1nccc(-c2cncnc2)n1 [bafetinib]
The method, boiled down: (§1)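 Quantification of soluble protein used TMTpro 16plex LC-MS/MS, with channel sums equalised. Samples were the supernatant after 21,000xg for 90 min of pooled aliquots from K562 cells (2×10^6 cells/mL) treated with 10 μM compound for 30 min, heated for 3 min over 48°C-58°C, and extracted in PBS with 0.5% NP-40 at 4°C. Values, from duplicates, describe thermal stability against control samples on a log2 fold-change scale.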

Compound in a further assay: Cc1cn(-c2cc(NC(=O)c3ccc(C)c(Nc4nccc(-c5cccnc5)n4)c3)cc(C(F)(F)F)c2)cn1 [nilotinib]
The method, boiled down:
as §1

Compound in assay [1]: Cc1nc(Nc2n[nH]c3c2CN(C(=O)N[C@H](CN(C)C)c2ccccc2)C3(C)C)c2sccc2n1
The method, boiled down: as §1

Compound in another assay: Cc1nc(Nc2ncc(C(=O)Nc3c(C)cccc3Cl)s2)cc(N2CCN(CCO)CC2)n1 [dasatinib]
In a few lines: as §1

Compound in assay [2]: Cc1ncc(-c2ccnc(Nc3ccc(S(C)(=O)=O)cc3)n2)n1C(C)C
The method, boiled down: as §1

Compound in another assay: Cn1cncc1[C@@](N)(c1ccc(Cl)cc1)c1ccc2c(c1)c(-c1cccc(Cl)c1)cc(=O)n2C [tipifarnib]
In a few lines: as §1

Compound in another assay: FC(F)(F)c1ccc(/C=C/c2nc(COc3ccc(CCCCn4ccnn4)cc3)co2)cc1 [mubritinib]
In a few lines: as §1

Compound in assay [3]: Cn1cc(-c2ccc3c(c2)CCN3C(=O)Cc2cccc(C(F)(F)F)c2)c2c(N)ncnc21
In a few lines: as §1

Compound in assay [4]: Cn1cc(-c2ccc3nnc(C(F)(F)c4ccc5ncccc5c4)n3n2)cn1
In a few lines:
as §1

Compound in assay [5]: Cc1cccc(CC(=O)N2CCc3c2ccc(-c2cn(C)c4ncnc(N)c24)c3F)n1
In a few lines: as §1

Sequence of UniProt Q8WV16 (Q8WV16 whole entry, looked up): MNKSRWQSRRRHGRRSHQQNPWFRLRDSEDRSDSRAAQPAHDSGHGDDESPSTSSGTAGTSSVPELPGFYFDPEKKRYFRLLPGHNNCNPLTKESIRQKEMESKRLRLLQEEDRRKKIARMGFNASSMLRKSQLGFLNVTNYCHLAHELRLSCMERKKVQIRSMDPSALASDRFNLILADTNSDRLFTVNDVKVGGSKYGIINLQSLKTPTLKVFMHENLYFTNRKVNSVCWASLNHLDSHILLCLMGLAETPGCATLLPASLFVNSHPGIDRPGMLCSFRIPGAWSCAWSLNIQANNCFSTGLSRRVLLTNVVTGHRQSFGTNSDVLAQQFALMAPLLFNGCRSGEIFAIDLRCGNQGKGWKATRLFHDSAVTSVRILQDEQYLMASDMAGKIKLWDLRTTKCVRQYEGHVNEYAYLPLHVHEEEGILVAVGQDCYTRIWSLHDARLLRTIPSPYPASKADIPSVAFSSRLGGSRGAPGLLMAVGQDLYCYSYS
Sequence of UniProt Q15910 (Q15910 whole entry, looked up): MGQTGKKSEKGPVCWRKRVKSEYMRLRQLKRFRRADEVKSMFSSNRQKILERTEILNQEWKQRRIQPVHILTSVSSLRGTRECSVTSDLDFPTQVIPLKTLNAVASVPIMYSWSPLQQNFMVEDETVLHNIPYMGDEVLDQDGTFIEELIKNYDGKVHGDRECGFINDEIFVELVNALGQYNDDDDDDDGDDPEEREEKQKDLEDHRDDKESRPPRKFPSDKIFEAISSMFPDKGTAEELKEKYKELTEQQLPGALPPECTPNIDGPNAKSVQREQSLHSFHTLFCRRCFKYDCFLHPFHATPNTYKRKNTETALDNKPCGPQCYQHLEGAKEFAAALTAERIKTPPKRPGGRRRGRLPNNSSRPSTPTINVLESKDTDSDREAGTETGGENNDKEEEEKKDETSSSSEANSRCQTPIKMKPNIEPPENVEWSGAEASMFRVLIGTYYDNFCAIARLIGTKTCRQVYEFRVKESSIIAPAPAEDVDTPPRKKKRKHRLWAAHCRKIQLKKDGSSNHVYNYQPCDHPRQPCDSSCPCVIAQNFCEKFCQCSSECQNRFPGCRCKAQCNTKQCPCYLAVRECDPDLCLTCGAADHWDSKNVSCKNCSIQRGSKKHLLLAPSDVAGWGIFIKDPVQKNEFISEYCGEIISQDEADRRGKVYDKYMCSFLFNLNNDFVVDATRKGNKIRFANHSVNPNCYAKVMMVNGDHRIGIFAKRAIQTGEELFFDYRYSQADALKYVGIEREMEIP
Sequence of UniProt Q04637 (Q04637 whole entry, looked up): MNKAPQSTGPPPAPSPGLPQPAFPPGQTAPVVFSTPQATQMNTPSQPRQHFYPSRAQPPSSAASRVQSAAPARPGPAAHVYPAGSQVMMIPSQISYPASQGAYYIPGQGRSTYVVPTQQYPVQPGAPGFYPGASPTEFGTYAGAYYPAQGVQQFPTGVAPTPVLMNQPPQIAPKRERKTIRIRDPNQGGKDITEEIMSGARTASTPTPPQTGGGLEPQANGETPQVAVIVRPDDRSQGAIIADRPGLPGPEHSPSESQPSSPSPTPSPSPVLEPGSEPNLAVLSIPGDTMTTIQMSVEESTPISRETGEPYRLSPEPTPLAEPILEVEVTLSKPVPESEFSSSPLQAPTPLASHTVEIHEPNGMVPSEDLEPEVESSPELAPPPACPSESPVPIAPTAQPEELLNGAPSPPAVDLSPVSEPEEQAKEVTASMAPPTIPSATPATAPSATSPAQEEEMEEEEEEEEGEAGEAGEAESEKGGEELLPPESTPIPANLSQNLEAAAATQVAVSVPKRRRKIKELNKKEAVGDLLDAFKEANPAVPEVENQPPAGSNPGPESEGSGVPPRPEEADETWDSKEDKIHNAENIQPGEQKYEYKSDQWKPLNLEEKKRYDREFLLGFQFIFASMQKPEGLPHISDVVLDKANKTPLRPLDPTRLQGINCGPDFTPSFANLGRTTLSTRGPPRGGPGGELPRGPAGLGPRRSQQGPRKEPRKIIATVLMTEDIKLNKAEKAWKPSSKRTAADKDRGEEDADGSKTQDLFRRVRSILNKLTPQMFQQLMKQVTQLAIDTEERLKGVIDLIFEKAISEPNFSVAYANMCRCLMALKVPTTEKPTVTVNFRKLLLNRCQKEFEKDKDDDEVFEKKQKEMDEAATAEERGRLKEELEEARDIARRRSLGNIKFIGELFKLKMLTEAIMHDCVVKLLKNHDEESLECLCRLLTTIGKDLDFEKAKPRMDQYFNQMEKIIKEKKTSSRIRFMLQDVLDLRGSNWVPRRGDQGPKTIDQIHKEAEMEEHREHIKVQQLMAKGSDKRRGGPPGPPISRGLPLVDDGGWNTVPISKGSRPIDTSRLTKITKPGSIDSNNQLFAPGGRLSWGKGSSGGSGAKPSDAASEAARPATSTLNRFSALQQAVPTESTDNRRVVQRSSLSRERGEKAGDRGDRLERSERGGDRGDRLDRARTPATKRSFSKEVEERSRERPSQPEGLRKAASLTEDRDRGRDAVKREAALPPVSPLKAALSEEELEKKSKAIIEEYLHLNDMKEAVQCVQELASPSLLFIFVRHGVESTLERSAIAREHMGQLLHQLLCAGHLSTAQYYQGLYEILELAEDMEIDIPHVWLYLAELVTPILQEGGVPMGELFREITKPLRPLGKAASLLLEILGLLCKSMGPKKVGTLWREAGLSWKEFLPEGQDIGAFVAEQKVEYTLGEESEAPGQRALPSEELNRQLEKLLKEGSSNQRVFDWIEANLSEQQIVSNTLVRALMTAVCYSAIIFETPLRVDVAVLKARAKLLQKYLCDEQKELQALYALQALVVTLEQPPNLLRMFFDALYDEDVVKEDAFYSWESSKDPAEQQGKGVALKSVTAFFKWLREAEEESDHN
Sequence of UniProt Q2TBE0 (Q2TBE0 whole entry, looked up): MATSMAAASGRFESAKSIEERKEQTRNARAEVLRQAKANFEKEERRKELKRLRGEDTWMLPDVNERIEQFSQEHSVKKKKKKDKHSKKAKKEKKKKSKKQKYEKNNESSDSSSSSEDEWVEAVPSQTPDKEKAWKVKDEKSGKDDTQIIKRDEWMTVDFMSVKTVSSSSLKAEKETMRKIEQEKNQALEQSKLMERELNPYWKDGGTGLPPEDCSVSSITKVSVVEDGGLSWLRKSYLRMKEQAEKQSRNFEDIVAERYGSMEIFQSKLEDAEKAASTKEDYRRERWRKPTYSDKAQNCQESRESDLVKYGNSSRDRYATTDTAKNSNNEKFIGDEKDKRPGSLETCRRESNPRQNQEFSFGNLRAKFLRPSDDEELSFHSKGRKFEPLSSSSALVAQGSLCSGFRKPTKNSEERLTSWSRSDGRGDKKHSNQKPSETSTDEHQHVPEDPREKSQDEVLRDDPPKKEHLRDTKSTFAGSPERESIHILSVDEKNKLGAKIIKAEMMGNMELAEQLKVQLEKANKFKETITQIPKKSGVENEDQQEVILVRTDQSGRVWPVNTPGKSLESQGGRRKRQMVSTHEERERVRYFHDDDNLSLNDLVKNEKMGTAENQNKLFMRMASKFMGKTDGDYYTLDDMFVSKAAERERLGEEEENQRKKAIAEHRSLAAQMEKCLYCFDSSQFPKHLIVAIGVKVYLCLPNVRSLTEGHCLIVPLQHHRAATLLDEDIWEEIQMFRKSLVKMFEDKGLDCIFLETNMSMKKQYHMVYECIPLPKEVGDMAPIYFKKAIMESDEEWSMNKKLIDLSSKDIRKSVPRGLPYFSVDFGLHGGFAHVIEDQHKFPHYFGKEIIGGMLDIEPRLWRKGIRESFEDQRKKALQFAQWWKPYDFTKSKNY
Sequence of UniProt Q8NDI1 (Q8NDI1 whole entry, looked up): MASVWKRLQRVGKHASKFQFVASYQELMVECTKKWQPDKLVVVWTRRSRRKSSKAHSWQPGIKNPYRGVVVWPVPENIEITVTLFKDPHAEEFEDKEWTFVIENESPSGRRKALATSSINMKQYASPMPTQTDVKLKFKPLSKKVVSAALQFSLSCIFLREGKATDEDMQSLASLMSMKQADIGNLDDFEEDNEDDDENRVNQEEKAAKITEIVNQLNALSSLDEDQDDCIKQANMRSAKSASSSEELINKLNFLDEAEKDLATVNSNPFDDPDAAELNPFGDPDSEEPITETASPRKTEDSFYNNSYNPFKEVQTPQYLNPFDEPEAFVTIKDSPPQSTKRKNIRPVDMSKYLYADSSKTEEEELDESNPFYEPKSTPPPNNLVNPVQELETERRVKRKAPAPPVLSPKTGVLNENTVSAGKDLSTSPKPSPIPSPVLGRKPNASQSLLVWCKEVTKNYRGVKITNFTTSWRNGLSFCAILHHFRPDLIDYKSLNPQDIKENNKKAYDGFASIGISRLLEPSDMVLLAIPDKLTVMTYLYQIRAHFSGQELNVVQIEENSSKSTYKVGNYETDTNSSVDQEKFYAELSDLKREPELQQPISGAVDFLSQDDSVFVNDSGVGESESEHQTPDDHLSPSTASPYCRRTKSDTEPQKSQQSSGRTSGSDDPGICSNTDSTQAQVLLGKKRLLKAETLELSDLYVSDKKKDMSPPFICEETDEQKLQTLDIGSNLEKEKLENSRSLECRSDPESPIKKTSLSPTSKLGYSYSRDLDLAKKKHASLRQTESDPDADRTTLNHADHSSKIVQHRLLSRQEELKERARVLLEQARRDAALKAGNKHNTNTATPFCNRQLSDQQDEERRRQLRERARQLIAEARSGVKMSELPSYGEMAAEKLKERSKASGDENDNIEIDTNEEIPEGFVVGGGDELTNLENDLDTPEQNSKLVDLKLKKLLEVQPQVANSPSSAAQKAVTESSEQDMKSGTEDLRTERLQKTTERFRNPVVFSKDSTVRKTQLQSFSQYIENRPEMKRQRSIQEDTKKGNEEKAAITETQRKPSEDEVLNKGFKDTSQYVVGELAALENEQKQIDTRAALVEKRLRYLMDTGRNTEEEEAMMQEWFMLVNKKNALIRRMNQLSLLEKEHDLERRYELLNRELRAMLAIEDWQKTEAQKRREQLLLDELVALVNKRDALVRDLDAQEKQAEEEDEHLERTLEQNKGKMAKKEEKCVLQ

For the target EIF3J isoform 2 (UniProt O75822), the log2 fold change is -0.033 in the assay with bafetinib; -0.101 in the assay with nilotinib; -0.016 in assay [1]; 0.017 in the assay with dasatinib; -0.013 in [2]; 0.078 with tipifarnib. The log2 fold change with mubritinib was 0.1.

DCP2 (UniProt Q8IU60): the log2 fold change with dasatinib was 0.02; in assay [3], -0.021; in assay [4], -0.033; with tipifarnib, -0.112.

Take EZH2 isoform 2 (UniProt Q15910): the log2 fold change was 0.146 with bafetinib; -0.113 in the assay with dasatinib; 0.055 in assay [3]; -0.021 with tipifarnib; -0.097 with mubritinib.

Consider DOP1A (UniProt Q5JWR5), for which the values for the log2 fold change with bafetinib and with mubritinib were -0.091 and 0.127, respectively.

Consider ENTPD7 (UniProt Q9NQZ7), for which the log2 fold change in the assay with bafetinib was -0.165; in the assay with nilotinib, -0.104; in [1] it was -0.17; with dasatinib, -0.235; in [2], 0.056; with tipifarnib it was 0.163. Also, in the assay with mubritinib, the log2 fold change was 0.097.

On to DNAJB1 (UniProt M0R128), for which the log2 fold change with bafetinib is -0.252; in assay [3] it was -0.022.

DBNL (UniProt Q9UJU6): in [3], the log2 fold change was 0.308.

On to DNAJC24 (UniProt Q6P3W2), for which the log2 fold change in the assay with bafetinib was -0.079; with nilotinib, 0.019; in [1] it was -0.054; with dasatinib it was 0.053; in assay [2] it was 0.016; in [3] it was -0.1. The log2 fold change in assay [4] is -0.201; in the assay with tipifarnib, 0.084; with mubritinib, 0.06.

Regarding EIF4G3 isoform 3 (UniProt O43432), the log2 fold change was -0.01 with bafetinib; -0.043 with nilotinib; -0.12 in assay [1]; -0.006 in the assay with dasatinib; 0.052 in assay [2]; -0.073 in [3]. Moreover, the log2 fold change in assay [4] was 0.056; with tipifarnib, 0.083; with mubritinib it was -0.005.

As to EIF4E2 (UniProt O60573), the log2 fold change was -0.055 with bafetinib; -0.094 with nilotinib; -0.052 in assay [1]; -0.232 in the assay with dasatinib; -0.004 in assay [2]; 0.082 in assay [3]. In addition, the values for the log2 fold change (in assay [4]; with tipifarnib; with mubritinib) were -0.059, -0.127 and 0.035, respectively.

With F2RL3 (UniProt Q96RI0), the log2 fold change with dasatinib was -0.03; in [3] it was -0.051; in [4] it was 0.043; in the assay with tipifarnib it was -0.016.

Turning to ELMO1 (UniProt Q92556), the log2 fold change with bafetinib is 0.033; in the assay with nilotinib, -0.038; in [1] it was 0.026; with dasatinib, 0.03; in assay [2] it was -0.001; in assay [4], 0.06. The log2 fold change in the assay with mubritinib was -0.087.

EEF1D isoform 3 (UniProt P29692): the log2 fold change with mubritinib is -0.014.

As for DDX46, A0A0C4DG89, the log2 fold change with nilotinib was 0.151; in assay [1] it was -0.322; in assay [2], 0.032; with mubritinib, 0.242.

In the case of DDX27 (UniProt Q96GQ7), the log2 fold change in assay [5] is -0.093; with nilotinib, -0.193; in assay [1] it was -0.051; with dasatinib, 0.21; in assay [2], 0.3; in assay [3] it was -0.313. The results for the log2 fold change (in assay [4]; with mubritinib) were -0.151 and -0.146, respectively.

As to DOLPP1 (UniProt Q86YN1), the log2 fold change was -0.089 in the assay with bafetinib; 0.035 with nilotinib; -0.062 in assay [1]; -0.023 in assay [2]; -0.045 in [3]; -0.006 in [4]. In addition, the log2 fold change with tipifarnib is 0.075; with mubritinib, 0.021.

For CWF19L2 (UniProt Q2TBE0), the log2 fold change in assay [5] was -0.285; with dasatinib it was 0.118; in assay [3], -0.102; in assay [4] it was 0.001; with tipifarnib, 0.083.

Consider FAM117B (UniProt Q6P1L5), for which the log2 fold change in [5] was 0.01; with dasatinib it was 0.207; in [3] it was -0.029; in assay [4] it was 0.072.

For the target DYNC1I2 isoform 2 (UniProt Q13409), the log2 fold change in the assay with bafetinib was -0.038; in [3], -0.311; in assay [4], -0.067; in the assay with tipifarnib, 0.177; with mubritinib it was 0.067.

Turning to EHBP1 (UniProt Q8NDI1), the figures for the log2 fold change (in assay [5]; in [3]; in the assay with mubritinib) were -0.154, -0.076 and -0.586 (active), respectively.

Consider DENND1A isoform 6 (UniProt Q8TEH3), for which the values for the log2 fold change in the assay with bafetinib and with tipifarnib were -0.086 and -0.113, respectively.

For EIF4G1 (UniProt Q04637), the log2 fold change in assay [5] was 0.017; in the assay with dasatinib, -0.191; in assay [3] it was -0.032.

Consider ERF (UniProt P50548), for which, in assay [5], the log2 fold change was 0.194.

As to DNAL1 (UniProt Q4LDG9), the log2 fold change in the assay with bafetinib was 0.035; with dasatinib it was 0.017; in [3], 0.186; in assay [4], 0.012.

On to DCAF12 (UniProt Q5T6F0), for which the log2 fold change in assay [5] is 0.124; with mubritinib, 0.087.

For the target EID1 (UniProt Q9Y6B2), the log2 fold change in assay [5] was -0.438; with nilotinib it was -0.022; in assay [1], -0.084; in [2], -0.032; with tipifarnib, -0.097; in the assay with mubritinib, 0.208.

As for DDX11 (UniProt Q96FC9), the log2 fold change in the assay with bafetinib was -0.012; with nilotinib it was 0.098; in [1] it was 0.033; with dasatinib it was 0.061; in assay [2], 0.098; in assay [4], -0.132. Besides, the log2 fold change with tipifarnib was 0.005; in the assay with mubritinib, -0.015.

Regarding DCAF4 (UniProt Q8WV16), the log2 fold change was -0.423 (active) in assay [5]; -0.204 in the assay with nilotinib; -0.007 in assay [1]; 0.11 with dasatinib; -0.093 in [2]; 0.079 in assay [4]. The log2 fold change with mubritinib was 0.094.
